Source: PubChem BioAssay (NCI)
Compounds without any hit were thinned out: in the full panel of roughly 83,000, 20% have a hit.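 How to read the values: 0–100, growth inhibition (40 = 60% inhibited); 0, no net growth; -100 to 0, cell death (-40 = 40% of starting cells died; -100 = all dead).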 Unmarked numbers belong to inactive results. Calls of active or inactive are those of the source. How the source made its calls: active means growth percent below 10; inactive means the rest.

Legend:
Assay in all cases: NCI-60 one-dose screen, 48 h (100 = growth as untreated, 0 = no growth, -100 = all killed)
Conditions in all cases: 10 µM unless noted
[1] = test system: NCI-H23 lung
[2] = test system: NCI-H226 lung
[3] = test system: NCI-H322M lung
[4] = test system: HOP-62 NSCLC
[5] = test system: NCI-H460 lung
[6] = test system: NCI-H522 lung
[7] = test system: A549/ATCC NSCLC
[8] = test system: 786-0 renal
[9] = test system: COLO 205 colon
[10] = test system: HOP-92 NSCLC

O=C(CN1C(=O)NC2NC(=O)NC21)N/N=C/c1cccc([N+](=O)[O-])c1 (configuration not stated)
growth [1]: 104%
growth [2]: 94%
growth [3]: 108%
growth [4]: 107%
growth [5]: 107%
growth [6]: 97.3%
growth [7]: 112%
growth [8]: 106%
growth [9]: 122%

COc1ccccc1/C=C/C1=C(C)CCC(c2ccccc2OC)C1C (configuration not stated)
growth [1]: 26.8%
growth [2]: 45.8%
growth [3]: 33.4%
growth [4]: 17.3%
growth [5]: 3.73% (active)
growth [6]: -45% (active)
growth [7]: 21.2%
growth [8]: 12%
growth [9]: -45.3% (active)

COC(=O)c1nc(-c2ccccc2)oc1S(=O)(=O)N1CCN(c2ccc(OC)cc2)CC1
growth [1]: 89.1%
growth [2]: 91.5%
growth [3]: 91.1%
growth [4]: 94.5%
growth [5]: 98.5%
growth [6]: 48.3%
growth [7]: 95.9%
growth [8]: 60.9%
growth [9]: 61.7%

COc1cc(/C=C/C(=O)c2ccc(-n3cc(CN4CCN(c5cc6c(cc5F)c(=O)c(C(=O)O)cn6C5CC5)CC4)nn3)cc2)cc(OC)c1OC
growth [1]: 77.6%
growth [2]: 74.8%
growth [3]: 88.8%
growth [4]: 85.4%
growth [5]: 85.9%
growth [6]: 88%
growth [7]: 90.5%
growth [8]: 72.2%
growth [9]: 112%

CCCC[N+]1(C)CCN=C1Cc1ccccc1 (configuration not stated)
growth [1]: 101%
growth [2]: 97.6%
growth [3]: 99.9%
growth [4]: 105%
growth [5]: 110%
growth [6]: 88.5%
growth [7]: 87.8%
growth [8]: 101%
growth [9]: 111%

O=C1C(c2c(O)[nH]c3ncccc23)=Nc2ccccc21
growth [1]: 76%
growth [2]: 89%
growth [3]: 79.7%
growth [4]: 86.8%
growth [5]: 47.7%
growth [6]: 76.3%
growth [7]: 82.4%
growth [8]: 84.1%
growth [9]: 82.8%

Cn1nc(-c2ccc(Cl)cc2)nc2c(=O)n(C)c(=O)nc1-2
growth [1]: -45% (active)
growth [2]: -51.4% (active)
growth [3]: -68.5% (active)
growth [4]: -72.9% (active)
growth [5]: 0.75% (active)
growth [10]: -28.9% (active)
growth [6]: -75.4% (active)
growth [8]: -82.2% (active)
growth [9]: -90.6% (active)

N/C(=N\c1nc2ccccc2s1)NC(=O)Nc1ccccc1
growth [1]: 54.7%
growth [2]: 87.8%
growth [3]: 74.3%
growth [4]: 30%
growth [5]: 14.4%
growth [6]: -13.2% (active)
growth [7]: 39%
growth [8]: 52.3%
growth [9]: 28.3%

COc1ccc(Cn2cc3c(c2)-c2oncc2CC3)cc1
growth [1]: 79.8%
growth [2]: 86.9%
growth [3]: 89.6%
growth [4]: 58.8%
growth [5]: 39.9%
growth [6]: 71%
growth [7]: 52.1%
growth [8]: 72.5%
growth [9]: 68.4%

Cc1ccc(-c2nnc(SCc3nc(N)nc(Nc4ccccc4F)n3)n2-c2ccccc2)cc1
growth [1]: 101%
growth [2]: 80.4%
growth [3]: 93.5%
growth [4]: 94.6%
growth [5]: 95.8%
growth [10]: 67.3%
growth [6]: 81.5%
growth [8]: 95.7%
growth [9]: 101%

CN(C)C(=O)OCc1ccc2c(Cl)cc(Cl)c(O)c2n1
growth [1]: 51.2%
growth [2]: 68.3%
growth [3]: 53.8%
growth [4]: 27.3%
growth [5]: 31.3%
growth [6]: 65.1%
growth [7]: 25%
growth [8]: 48.7%
growth [9]: 104%

Brc1ccc(-c2nn(-c3ccccc3)cc2-c2nn[nH]n2)s1
growth [1]: 92.7%
growth [2]: 85.7%
growth [3]: 96%
growth [4]: 82.7%
growth [5]: 102%
growth [6]: 84.1%
growth [7]: 93.9%
growth [8]: 88.1%
growth [9]: 120%

CCOC(=O)c1c(N)sc2cc(O)ccc12
growth [1]: 95.2%
growth [2]: 110%
growth [3]: 91.1%
growth [4]: 104%
growth [5]: 112%
growth [6]: 80%
growth [7]: 99.7%
growth [8]: 104%
growth [9]: 112%

Nc1ncc(-c2ccc3ncnc(N4CCc5ccc(Cl)cc54)c3c2)cn1
growth [1]: 12.4%
growth [2]: 0.981% (active)
growth [3]: -15.4% (active)
growth [4]: -11.9% (active)
growth [5]: 4.03% (active)
growth [6]: -15.7% (active)
growth [7]: 0.08% (active)
growth [8]: -0.891% (active)
growth [9]: -25.8% (active)

CCCCC/C=C/CCC(=O)N[C@H]1[C@H](Oc2c3cc4cc2Oc2ccc(cc2Cl)[C@@H](O[C@@H]2O[C@H](CO)[C@@H](O)[C@H](O)[C@H]2NC(C)=O)[C@@H]2NC(=O)[C@H](NC(=O)[C@@H]4NC(=O)[C@H]4NC(=O)[C@@H](Cc5ccc(c(Cl)c5)O3)NC(=O)[C@@H](N)c3ccc(O)c(c3)Oc3cc(O)cc4c3)c3ccc(O)c(c3)-c3c(O[C@H]4O[C@H](CO)[C@@H](O)[C@H](O)[C@@H]4O)cc(O)cc3[C@H](C(=O)O)NC2=O)O[C@H](CO)[C@H](O)[C@@H]1O
growth [1]: 93.4%
growth [2]: 105%
growth [3]: 108%
growth [4]: 113%
growth [5]: 107%
growth [10]: 96.4%
growth [6]: 103%
growth [8]: 101%
growth [9]: 103%

CCOc1cc(\C=N/N=C(N)/C(N)=N\N=C/c2ccc(O)c(OCC)c2)ccc1O
growth [1]: 97.7%
growth [2]: 99.9%
growth [3]: 103%
growth [4]: 109%
growth [5]: 107%
growth [6]: 105%
growth [7]: 107%
growth [8]: 110%
growth [9]: 5.55% (active)

C#CC#CC#CC#CC#CC#CC#CC#CC[C@@H]1OC[C@H](COC(=O)O[C@@H](C(=O)O[C@H]2C[C@@]3(O)[C@@H](OC(=O)c4ccccc4)[C@@H]4[C@]5(OC(C)=O)CO[C@@H]5C[C@H](O)[C@@]4(C)C(=O)[C@H](OC(C)=O)C(=C2C)C3(C)C)[C@@H](NC(=O)c2ccccc2)c2ccccc2)O1
growth [1]: 34.5%
growth [2]: 57.6%
growth [3]: 35.9%
growth [4]: 55%
growth [5]: 10.6%
growth [6]: 48.6%
growth [7]: 36.7%
growth [8]: 72.9%
growth [9]: 18.7%

CC(C)=CCC[C@](C)(O)C1CC[C@]2(C)[C@@H]1CC[C@@H]1[C@@]3(C)CC/C(=N\OCCC#N)C(C)(C)[C@@H]3CC[C@]12C (some centres not stated)
growth [1]: 72.5%
growth [2]: 68%
growth [3]: 98.8%
growth [4]: 89.5%
growth [5]: 79.6%
growth [6]: 68.7%
growth [7]: 76.2%
growth [8]: 86.2%
growth [9]: 83.9%

CN1CC(c2ccccc2)C(C(=O)c2ccc(Br)cc2)C12C(=O)Nc1ccccc12 (configuration not stated)
growth [1]: 96.2%
growth [2]: 90.5%
growth [3]: 103%
growth [4]: 94.8%
growth [5]: 99.4%
growth [6]: 83%
growth [7]: 92.2%
growth [8]: 97.8%
growth [9]: 112%

COc1nc2ccccc2cc1/C=C1/C=C(c2ccccc2)NC1=O
growth [1]: 56.3%
growth [2]: 55.4%
growth [3]: 81.3%
growth [4]: 39.2%
growth [5]: 15.7%
growth [6]: 38.5%
growth [7]: 41.7%
growth [8]: 29.5%
growth [9]: 29.3%

CO[C@]12C=C/C(=C(/C(=O)OCc3cccnc3)C(=O)CCCCCCCC[C@]3(OC)C=C/C(=C(/C(=O)OCc4cccnc4)C(=O)CCCCCCCC1)O3)O2
growth [1]: -75.3% (active)
growth [2]: -78.1% (active)
growth [3]: -85% (active)
growth [4]: -33.1% (active)
growth [5]: -18.3% (active)
growth [10]: -28.5% (active)
growth [6]: -39.6% (active)
growth [8]: -64.1% (active)
growth [9]: -56.5% (active)

Cc1csc(Nc2nc(-c3cccc(Cl)c3)nc(C(Cl)(Cl)Cl)n2)n1
growth [1]: 79%
growth [2]: 95.6%
growth [3]: -23.1% (active)
growth [4]: 20.3%
growth [5]: 9.9% (active)
growth [6]: 83.6%
growth [7]: 1.73% (active)
growth [8]: 59.5%
growth [9]: -38.6% (active)

Cc1nc2ccccc2c(/C=C/c2ccc(Cl)cc2)c1C(=O)/C=C/c1ccccc1
growth [1]: 22.2%
growth [2]: 40.2%
growth [3]: 41.2%
growth [4]: -36.7% (active)
growth [5]: -33% (active)
growth [6]: -13.3% (active)
growth [7]: 21.2%
growth [8]: 7.29% (active)
growth [9]: -5.72% (active)

O=C(/C=C/c1ccc([N+](=O)[O-])cc1)c1cccc(Nc2nc(Nc3ccccc3)nc(Nc3ccccc3)n2)c1
growth [1]: 60.9%
growth [2]: 82.6%
growth [3]: 75.9%
growth [4]: 69.2%
growth [5]: 81.1%
growth [10]: -2.76% (active)
growth [6]: 78.7%
growth [8]: 70.5%
growth [9]: 65.1%

CC1(C)C2=C(C(=O)N1Cc1ccccc1)C(c1ccco1)N(C(=O)C1CCC1)CCN2 (configuration not stated)
growth [1]: 95.8%
growth [2]: 116%
growth [3]: 107%
growth [4]: 103%
growth [5]: 106%
growth [6]: 93.8%
growth [7]: 75.8%
growth [8]: 99.5%
growth [9]: 112%

CCC(=C(c1ccc(OCCN(CC)CC)cc1)c1ccc(OCCN(CC)CC)cc1)c1ccc(Cl)cc1
growth [1]: 68.7%
growth [2]: 109%
growth [3]: -8.03% (active)
growth [4]: -27% (active)
growth [5]: -81.4% (active)
growth [6]: -39.4% (active)
growth [7]: -75% (active)
growth [8]: -95.4% (active)
growth [9]: -69% (active)

CCN(CC)CCCNC(=O)c1c2c(n3ccccc13)C(=O)c1ncccc1C2=O
growth [1]: -38.7% (active)
growth [2]: -34.9% (active)
growth [3]: -49% (active)
growth [4]: -69% (active)
growth [5]: -44.4% (active)
growth [6]: -79% (active)
growth [7]: -65.3% (active)
growth [8]: 3.22% (active)
growth [9]: -95.6% (active)

Nc1c(C(=O)c2ccc(Cl)cc2)sc(Nc2ccccc2)c1-c1nc2ccccc2s1
growth [1]: 17%
growth [2]: 49.9%
growth [3]: 30.5%
growth [4]: -7.72% (active)
growth [5]: -0.299% (active)
growth [6]: 7.38% (active)
growth [7]: 17.8%
growth [8]: 8.1% (active)
growth [9]: 51.4%
